This is part of a sample that, as a whole, favours compounds with a hit. Of some 83,000 tested, about 20% had one in any assay.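 Treatment: one concentration, 48 hours, 96-well format. Scoring: percent growth, with anything below 10 considered active.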 Calls of active or inactive are those of the source.
system: HL-60(TB) leukemia; assay: NCI-60 one-dose screen, 48 h (100 = growth as untreated, 0 = no growth, -100 = all killed); conditions: 10 µM unless noted

| SMILES | growth |
| --- | --- |
| COc1ccc2[nH]c(O)c(N=Nc3nc(-c4ccc(Br)cc4)cs3)c2c1 | 73.5% (inactive) |
| COc1ccc(C=CC(=O)c2ccc(-n3c(C)nc4c(cnn4-c4ccccc4)c3=O)cc2)cc1 | 44.7% (inactive) |
| COC(=O)c1c(C(=O)OC)c2ccc3c4ccccc4ccc3n2c1C(=O)C(C)Br (centres undefined) | 39% (inactive) |
| Cn1cc(/C=C(/SS/C(=C/c2cn(C)c3cccc(C(=O)O)c23)C(=O)O)C(=O)O)c2c(C(=O)O)cccc21 | 99.2% (inactive) |
| COc1ccc(/C=C/c2nc3ccccc3nc2Nc2cccc(C)c2)cc1 | 92.8% (inactive) |
| CCOC(=O)C1=C(N)N(c2ccccc2)C2=C(C(=O)CC(C)(C)C2)C1c1ccc(N2CCOCC2)cc1 (centres undefined) | 101% (inactive) |
| O=C1CCC(N2Cc3cc(CC(=O)Nc4ccc(N5CCCCC5)cc4)ccc3C2=O)C(=O)N1 (centres undefined) | -0.226% (active) |
| O=C1/C(=C/c2cnc(-c3ccccc3)s2)SC(=S)N1Cc1ccc2c(c1)OCO2 | 69% (inactive) |
| COc1ccc2[nH]cc(/C=N/Nc3ccc(Br)cn3)c2c1 | 5.34% (active) |
| O=C(N/N=C/c1ccc(B(O)O)o1)c1[nH]c2ccc(Br)cc2c1-c1ccccc1 | -29.3% (active) |
| O=C(Nc1ccc(Cl)c(C(F)(F)F)c1)N1CCN(c2cc(-c3cn(-c4ccccc4)nc3-c3cccc(O)c3)ccn2)CC1 | -34.3% (active) |
| N#Cc1c(-c2cccc(Cl)c2Cl)cc(-c2c[nH]c3ccccc23)[nH]c1=O | 62.1% (inactive) |
| Brc1ccc(/C=C/c2n(Cc3ccc4ccccc4c3)c3ccccc3[n+]2Cc2ccc3ccccc3c2)cc1 | -48.7% (active) |
| COc1ccc(N=Nc2c(N)nn3c(N)c(C#N)c(-c4ccc(C)cc4)nc23)cc1 | 52.1% (inactive) |
| O=C1c2cccc3c(N4CCN(c5ccccc5)CC4)ccc(c23)C(=O)N1c1cccc(-c2nn(-c3ccccc3)cc2-c2nc3ccccc3s2)c1 | 98.5% (inactive) |
| C=C1CCC2C3(C)COC(c4cc(F)cc(F)c4)OC3CCC2(C)C1CC(O)C1=CCOC1=O (centres undefined) | 61.2% (inactive) |
| NS(=O)(=O)c1ccc(N=Nc2c(O)n(CC(=O)Nc3ccccc3Cl)c3ccccc23)cc1 | 45.8% (inactive) |
| CN1CCN(C(=O)Oc2cc3c(c4ccccc24)[C@H](CCl)CN3C(=O)c2cc3cc(OCCCN4CCC4)ccc3[nH]2)[C@@H]2CSSC[C@H]21 | -25.8% (active) |
| Cc1nn(-c2ccccc2)c2nc(C)n(CC(=O)N/N=C/c3ccccc3O)c(=O)c12 | 7.2% (active) |
| Cc1ccc(C2=NN(c3nc(-c4cc5ccccc5oc4=O)cs3)C(c3ccc(C)cc3)C2)cc1 (centres undefined) | 91% (inactive) |

| SMILES | growth |
| --- | --- |
| O=C(N1c2ccccc2Sc2ccccc21)n1ccc2cccnc21 | 25.2% (inactive) |
| Fc1ccc(-c2csc(Nc3cccc(Nc4nc(-c5ccc(F)cc5)cs4)c3)n2)cc1 | 74.3% (inactive) |
| O=c1ccc(Cn2c(C(F)(F)F)cc3c(Cl)ncnc32)c[nH]1 | -20.6% (active) |
| Cc1ccc(-c2nc(Nc3ccccc3S(N)(=O)=O)c3ccccc3n2)cc1 | 81.1% (inactive) |
| Cn1cc(-c2cc3nc(-c4c[nH]c5ccccc45)cc(N)n3n2)c2cc(Cl)ccc21 | -24.8% (active) |
| O=S(=O)(Nc1ncccn1)c1ccc(-n2c(-c3ccc(Br)cc3)nc(-c3ccccc3)c2-c2ccccc2)cc1 | 41.2% (inactive) |
| C=C1CCC2C3(C)COC(c4ccc(F)cc4)OC3CCC2(C)C1CC(O)C1=CCOC1=O (centres undefined) | 35.9% (inactive) |
| C#C[C@]1(O)CC[C@H]2[C@@H]3CC=C4c5sc(Nc6ccc(N(C)C)cc6)nc5CC[C@]4(C)[C@H]3CC[C@@]21C | -26.1% (active) |
| O=c1cc(-c2ccccc2)oc2cc(OCCCCNCc3ccccc3)cc(O)c12 | -65.6% (active) |
| COc1cc2c(c(OC)c1OC)C(=O)CC(c1cccc(NC(=O)c3cccc(NC(=O)[C@H](C)NC(=O)OC(C)(C)C)c3)c1)O2 (some centres undefined) | 71.2% (inactive) |
| O=C(NCCCCCCCCCC[P+](c1ccccc1)(c1ccccc1)c1ccccc1)c1ccc(-n2nc(-c3ccccc3O)nc2-c2ccccc2O)cc1 | -29.8% (active) |
| COc1cccc(/C=C/c2nc3ccccc3c(=O)n2CC(=O)Nc2ccccc2)c1 | 97.7% (inactive) |
| O=C(/C=C1\C(=O)N(Cc2ccccc2)c2ccccc21)c1cc2ccccc2oc1=O | 93% (inactive) |
| Nc1nc(-c2ccccc2)c(N=Nc2ccc(Cl)cc2[N+](=O)[O-])s1 | 83.8% (inactive) |
| COc1cc(C2CC(c3ccc(F)cc3)=Nc3c(N)nc(N)nc3N2)ccc1Oc1nc(Nc2ccc(F)cc2)nc(N(C)C)n1 (centres undefined) | 14.4% (inactive) |
| CC(=O)OC[C@@]1(C)C2CC[C@]3(C)C(CC=C4C5CC(C)(C)CC[C@]5(C(=O)Nc5cccc(C)c5)CC[C@]43C)[C@@]2(C)C[C@@H](OC(C)=O)[C@@H]1OC(C)=O (some centres undefined) | 29.4% (inactive) |
| COc1cc2c(c(OC)c1OC)C(=O)CC(c1cccc(NC(=O)c3cc(N)ccc3Cl)c1)O2 (centres undefined) | 52.2% (inactive) |
| COC(=O)/C=C/c1cccc2c1C(=O)NC(C)(c1cc3ccccc3oc1=O)N2 (centres undefined) | 40% (inactive) |
| O=C(CSc1nc2sc3c(c2c(=O)n1-c1ccc(Cl)cc1)CCCC3)NNC(=O)c1ccc(Br)cc1 | 91.1% (inactive) |

Source: PubChem BioAssay (NCI)
